Assay outcomes deposited in PubChem by Center for Chemical Genomics, University of Michigan.
Only some compounds are listed: those with a hit (about 0.9% of all), similar ones and a draw of the others.
HIV TAR-Tat = HIV-1 TAR-Tat binding disruption | HIV-1 TAR RNA, Tat peptide displacement FRET; hits give high values | z-score (test concentration not listed) | actives 0.6% (n = 100,000); active means z-score of 3 or more in at least 2 runs
CDC25B CDK2 inh = human CDC25B-CDK2/CyclinA binding inhibition; P30305+P24941; HTRF CDC25B-CDK2/CyclinA binding, anti-His/anti-Flag; hits give high values; z-score (no concentration beside the values); actives 0.72% (n = 94,000); AID 1259370; in the data active means z-score above about 3.2
The depositor's hits bear a star; / = not tested or not shown.

SMILES | HIV TAR-Tat | CDC25B CDK2 inh
CC1(C(=O)NCC2CCCO2)Cn2c(cc3ccccc32)C(=O)N1C1CCCc2ccccc21 (centres undefined) | -1.6 | /
CNC(=S)Nc1ccc(F)cc1 | / | -1.5
O=C(NCc1ccco1)c1ccc(Cn2c(=O)c3cccn3c3cccnc32)cc1 | 0.78 | /
O=C(O)C1Nc2c(O)cccc2C2C=CCC12 (centres undefined) | / | 3.8
CN(C)c1ccc(C(=O)NCCCCCC(=O)NO)cc1 | 10* | /
O=C(CSc1ccc2nnc(CCNS(=O)(=O)c3ccccc3)n2n1)NC1CCCCC1 | 1.6 | /
CC(Oc1ccccc1)C(=O)Nc1c(C(=O)N2CCOCC2)oc2ccccc12 (centres undefined) | 0.6 | /
Cc1nc2sccn2c1C(=O)NN | / | 15*
O=C(CC(C(=O)c1cccnc1)c1ccc2c(c1)OCO2)c1ccc(Cl)cc1 (centres undefined) | / | 0.08
O=C(O[C@@H]1Cc2c(O)cc(O)cc2O[C@@H]1c1cc(O)c(O)c(O)c1-c1c([C@H]2Oc3cc(O)cc(O)c3C[C@H]2O)cc(O)c(O)c1O)c1cc(O)c(O)c(O)c1 | 4.7* | /
COC(=O)C/C(=N\NC(=O)c1cccs1)C(=O)OC | / | -1.1
COc1ccc(-c2oc3cc(O[C@H]4O[C@H](CO)[C@@H](O)[C@H](O)[C@H]4O)c(OC)c(O)c3c(=O)c2OC)cc1O | 2.3 | /
O=C(NC1CCCC1)c1cnn2c(C(F)F)cc(-c3ccccc3)nc12 | 0.06 | 0.4
CCOc1cc(/C=C2/SC(=S)N(CC)C2=O)ccc1OCc1cccc(C)c1 | / | -3.8
Cc1ccc(Cc2nnc(-c3cc(N)ccc3F)o2)cc1 | 34* | /
CN1C(=O)C(C)(C)c2cc(S(=O)(=O)N3CCC(C(=O)N4CCCC4)CC3)ccc21 | 0.03 | -0.93
O=C1CC(NCCc2c[nH]c3ccccc23)C(=O)N1CCc1ccccc1 (centres undefined) | 0.92 | -2
COc1ccc(O)c(C2Nc3ccccc3-n3c(-c4ccccc4)c4c(=O)n(C)c(=O)n(C)c4c32)c1 (centres undefined) | 1.7 | -0.2
CCOC(=O)C(C)c1nc2ccccc2[nH]c1=O (centres undefined) | / | -0.92
Cn1c(CSC2CN(C(c3ccccc3)c3ccccc3)C2)n[nH]c1=S | / | 13*
Cn1c(C(=O)N2CCN(C(=O)c3ccco3)CC2)cc2c(=O)[nH]c3ccccc3c21 | 0.35 | 18*
CCOC(=O)Cn1c2ccc(Cl)cc2c2nc3ccccc3nc21 | 0.94 | 19*
C=CCNC(=O)Nc1ccc2snnc2c1 | 2.1 | 10*
Cc1nn2c(=O)cc(CN(C)c3ccccc3)nc2s1 | 0.36 | /
Cc1cc2oc3c(c(=O)c2cc1C)C(c1cccc(Cl)c1)N(CCCN1CCOCC1)C3=O (centres undefined) | -0.71 | -1.9
SMILES | HIV TAR-Tat | CDC25B CDK2 inh
Cc1csc2nc(CN(C)c3ccccc3)cc(=O)n12 | 4.5* | /
O=S1(=O)N=CNc2ccc(S(=O)(=O)NCc3ccccc3)cc21 | -6.4 | /
C=CCOC(=O)C1=C(C)N=C2SCCC(=O)N2C1c1ccc(OCCCC)cc1 (centres undefined) | / | -0.3
CCC(=O)N1c2ccc(S(=O)(=O)NCCC(C)C)cc2CC1C (centres undefined) | 0.35 | /
O=c1c(-c2cc(O)c(O)c(O)c2)coc2cc(O)c(O)c(O)c12 | 26* | /
CC(C)C12CN3CC(C(C)C)(CN(C1)C3c1ccc(Br)cc1)C2=O (centres undefined) | -0.15 | -1.1
COc1cccc(Nc2cc(N3CCOCC3)c3noc4c3c2C(=O)c2ccccc2-4)c1 | 1.4 | -2.1
CCOC(=O)c1nc2ccccc2n(C)c1=O | -1.3 | 23*
O=C(O)c1cc(-c2cn[nH]c2-c2ccccc2)nc2ccc3ccccc3c12 | / | 22*
O=C1CC(c2ccco2)CC2=C1C(c1ccco1)Nc1ccccc1N2 (centres undefined) | 0.63 | -0.52
CC1CSc2ccc(S(=O)(=O)N3CCn4c3nc3ccccc34)cc2NC1=O (centres undefined) | -0.34 | /
CCOc1c(C(=O)OC)sc2ccc(N)cc12 | -1.9 | 7.7*
Cc1ccccc1NC(=O)Nc1sc2nc3n(c(=O)c2c1C)CCC(C)CC3 (centres undefined) | 0.07 | 12*
CCc1ccc2nc(Nc3ncc4c(n3)CC(c3ccco3)CC4=O)nc(C)c2c1 (centres undefined) | 32* | 14
O=C(O)CSc1cccc2cccc(C(=O)O)c12 | 1.1 | 0.74
O=S(=O)(NC1CCCCC1)c1ccc(-c2cc(C(F)(F)F)on2)s1 | 0.44 | /
O=C(NC1CCCC1)c1cc2ccccc2c(=O)s1 | 0.74 | -2.2
CCOC(=O)c1cn2c3c(ccc(Cl)c3c1=O)OC(C)C2 (centres undefined) | 17* | /
Cc1nc2c(cnn2-c2ccccc2)c(=O)n1-c1cccc2ccccc12 | -0.91 | -1.7
Cc1ccc2nc(N3CCc4ccccc4C3)c3nncn3c2c1 | 2 | -0.87
COc1ccc(S(=O)(=O)c2cnc3ccc(F)cc3c2Nc2ccc(OC)c(OC)c2)cc1 | -1.1 | -1.3
Cc1ccc2oc3nn(-c4ccc(Br)cc4)c(=O)c-3cc2c1 | -0.32 | -1.1
Cc1ccc(CNC(=O)c2nc3c(nnn3CC3CCCO3)c(=O)[nH]2)cc1 (centres undefined) | 1.1 | 0.47
COc1ccc2nc(NS(=O)(=O)c3ccc(Cl)cc3)c(NCc3ccc4c(c3)OCO4)nc2c1 | 2.1 | -1.5
O=C(NCc1ccccc1)Nc1ccc2snnc2c1 | 1.1 | 11*
SMILES | HIV TAR-Tat | CDC25B CDK2 inh
Oc1cc(O)c2c(c1)O[C@H](c1cc(O)c(O)c(O)c1)[C@H](O)C2 | 30* | /
COC(=O)c1cccc(NC(=O)Nc2ccccc2)c1 | / | -2
O=C(NCCO)c1ccc2nc3c4ccccc4c4ccccc4c3nc2c1 | / | 8.2*
O=C(O)c1cc(O)c2c(c1)C(=O)c1cc(O)cc(O)c1C2=O | 9.5* | /
COc1ccc(N2C(=O)C3N=NN(CC(=O)Nc4cccc(SC)c4)C3C2=O)cc1OC (centres undefined) | 0.09 | /
Nc1ccc(C(=O)O)cc1 | 1.6 | /
Clc1ccc(Cc2nnc3sc(/C=C/c4ccco4)nn23)cc1 | 19* | 4.2*
COc1cc(-c2oc3cc(O)cc(O)c3c(=O)c2OC[C@@H]2OC(O[C@@H]3O[C@@H](C)[C@H](O)[C@@H](O)[C@H]3O)[C@@H](O)[C@H](O)[C@@H]2O)ccc1O (some centres undefined) | 5 | /
S=C(Nc1ccc2nc3c4ccccc4c4ccccc4c3nc2c1)N1CCOCC1 | / | -0.55
OCC1O[C@H]([S-])[C@@H](O)C(O)[C@@H]1O.[Au+] (some centres undefined) | / | 19*
CCCn1c(Cn2ccnc2C)nc2cc(NC(=O)C3CCCCC3)ccc21 | -0.62 | 0.02
CC(C)(C)C(=O)Nc1ccccc1OCc1cc(=O)n2ccccc2n1 | 0.4 | /
Cc1cccc(-c2nc(CSc3nc4ncccc4o3)c(C)o2)c1 | 1.1 | /
O=CC(C=Nc1ccc(Cl)cn1)[N+](=O)[O-] (centres undefined) | / | 4.3*
COc1ccc(C2CC(=O)N3CN(c4ccc(CCO)cc4)CSC3=C2C#N)cc1 (centres undefined) | 0.63 | 6*
C#CC[n+]1cccc2cc(O)ccc21 | / | 5.2*
Cc1nn(-c2ccc(N3CCCCC3)nn2)c(C)c1CCC(=O)NCCN1CCOCC1 | -1.6 | /
CCc1ccc(C(=O)c2cnc3cc4c(cc3c2N2CCCC2)OCO4)cc1 | -0.89 | -0.75
CCSc1ncc(Cl)c(C(=O)Nc2nnc(CC(C)C)s2)n1 | -0.3 | -0.69
CCOc1cc(C2CC(=O)N3CN(Cc4ccco4)CSC3=C2C#N)ccc1O (centres undefined) | 1.7 | 2.1
